Reference: PubChem BioAssay AID684 (PCMD, 2007)
Hit rate of the full screen: of about 62,000 compounds, about 95 (0.2%) were called active. The entries come from a sample that favours actives as a whole. A number with no mark means an inactive call. No stated cut-off is given here; in the data, active means inhibition above about 20% (passing the limit was not always enough); inactive means the rest.

Target: Coagulation factor XII (Homo sapiens) (UniProt P00748)
Experiment: blockers of FXIIa protease activity – biochemical, pooled compound mixtures, fluorogenic substrate, primary screen (AID 684);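 further: 0% = enzyme without compound and 100% = no enzyme blank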
Details: purified FXIIa, at 5 µM, active compounds read high

Sequence of Coagulation factor XII (Homo sapiens) (P00748 20-372 limits assumed): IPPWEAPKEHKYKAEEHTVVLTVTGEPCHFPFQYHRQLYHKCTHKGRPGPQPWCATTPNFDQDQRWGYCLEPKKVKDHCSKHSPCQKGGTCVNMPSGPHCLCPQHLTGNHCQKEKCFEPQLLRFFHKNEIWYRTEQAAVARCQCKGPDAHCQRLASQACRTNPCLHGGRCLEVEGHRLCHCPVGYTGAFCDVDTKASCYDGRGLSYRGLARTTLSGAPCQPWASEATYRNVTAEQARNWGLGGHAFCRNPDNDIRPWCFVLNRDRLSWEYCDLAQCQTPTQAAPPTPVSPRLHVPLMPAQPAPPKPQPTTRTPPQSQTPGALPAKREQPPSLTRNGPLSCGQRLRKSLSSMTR
Sequence of Coagulation factor XII (Homo sapiens) (P00748 373-615 limits assumed): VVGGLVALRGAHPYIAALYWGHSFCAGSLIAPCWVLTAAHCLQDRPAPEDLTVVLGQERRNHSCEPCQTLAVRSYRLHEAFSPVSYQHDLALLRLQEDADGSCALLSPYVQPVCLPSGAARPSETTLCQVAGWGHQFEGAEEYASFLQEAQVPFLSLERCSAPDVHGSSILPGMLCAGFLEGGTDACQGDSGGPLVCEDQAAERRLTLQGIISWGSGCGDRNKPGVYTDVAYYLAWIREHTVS

Structure (SMILES) | inhibition
O=C(/C=N/O)Nc1ccccc1 | 1.18%
O=C1CCC(=O)N1CCOP1(=O)COc2ccccc2OC1 | 2.03%
C=CCn1c(=O)c2ccccc2n2c(SCC(=O)N3CCCc4ccccc43)nnc12 | -6.74%
Cc1ccc(SCc2cc(=O)[nH]c(N3CCCCC3)n2)cc1 | 3.87%
CC1=C(C(N)=O)C(c2ccc3c(c2)OCO3)n2nc(-c3cccc(C)c3)nc2N1 (centres undefined) | 6.61%
COc1cccc(-c2nnc(N(C)C(=O)c3ccno3)s2)c1 | 7.52%
O=C(NCc1cccnc1)c1ccc(CS(=O)(=O)c2ccc(Br)cc2)o1 | -21.3%
COc1ccc(N2CCN(CCNC(=O)c3nnc(Cc4c(F)cccc4Cl)o3)CC2)cc1 | 10.3%
CN(C)CCOC(=O)C(c1ccccc1)C1(O)CCCC1 (centres undefined) | 2.14%
CCN1C(=O)/C(=C\N2CCN(c3cccc(Cl)c3)CC2)SC1=S | 20.4% (active)
Cc1ccc2[nH]c(=O)c(-c3nc4c(C)cccn4c3NCc3ccco3)cc2c1 | -0.355%
Cn1c2c(c(=O)n(C)c1=O)CN(Cc1ccco1)CN2 | -0.485%
N#Cc1c(N)sc2c1CCN(C(=O)OCc1ccccc1)C2 | -18%
COC(=O)c1cccc(NC(=O)CSc2nc(C)cc(=O)[nH]2)c1 | 9.59%
Cc1ccccc1C(OCC(O)CN1CCCCC1CCO)c1ccccc1 (centres undefined) | 4.15%
Cc1nc2ccc(S(=O)(=O)NCC(=O)NCCN3CCCCC3C)cc2s1 (centres undefined) | 9.34%
COC(=O)C1=C(C)Nc2ncnn2C1c1ccco1 (centres undefined) | 15.1%
CCCC(NS(=O)(=O)c1ccc(OC)cc1)C(=O)O (centres undefined) | 10.4%
CCCC1CC(C)(C(=O)Cn2[nH]c(=O)ccc2=O)OC1=O (centres undefined) | -1.01%
CCOC(=O)C1CCN(C(=O)CC2C(=O)N(Cc3ccccc3)C(C)c3nc4ccccc4n32)CC1 (centres undefined) | 4.71%
CCOC(=O)Cc1csc(NC(=O)C(C)(C)C)n1 | 3.6%
CC1CCCC(NC(=O)CSc2nccn2C)C1C (centres undefined) | 4.17%
CCc1nc(C)cn1S(=O)(=O)c1cc(OC)c(C)cc1C | 9.21%
COc1ccc(OC)c2[nH]c(=O)c(CCNC(=O)C(C)(C)C)cc12 | -10.9%
CCN1CCN(c2c(Cl)cccc2NC(=O)c2ccc(Br)o2)CC1 | 10.2%

Structure (SMILES) | inhibition
COC(=O)c1oc2ccc(Br)cc2c1NC(C)=O | 8.62%
CCn1c(SCC(=O)c2ccc(Cl)s2)nnc1-c1cccs1 | 7.99%
O=C(c1cc(-c2ccc(O)cc2)on1)N1CCCc2ccccc21 | 3.9%
O=C(Nc1c(Cl)cccc1Cl)C1CCC1 | -1.33%
Cc1cccc(CSc2nnc(Cn3c(=O)sc4ccccc43)n2C)c1 | 0.99%
Cc1ccc(CN2C(=O)CCC2C(=O)NCCCN2CCCCC2C)cc1 (centres undefined) | 5.07%
COc1ccc(S(=O)(=O)N2CCN(c3ncnc4c(-c5ccccc5)nsc34)CC2)cc1 | 4.31%
COc1cccc(NC(=O)c2ccccc2SC)c1 | -1.39%
CCCn1c(C(O)c2ccc(OCC)cc2)nc2ccccc21 (centres undefined) | 4.63%
Cc1cccc(C(=O)Nc2ccc(CC(=O)O)cc2)c1 | 3.19%
O=C(CCCn1c(=O)[nH]c2cc(Cl)ccc2c1=O)NCCN1CCN(c2ccccc2)CC1 | 6.45%
O=C(CN1C(=O)COc2ccccc21)NCCN1CCc2ccccc2C1 | 2.87%
O=C(CN1CCN(S(=O)(=O)/C=C/c2ccccc2)CC1)NC(=O)NCc1ccco1 | -1.11%
Cc1cc(=O)n2nc(N3CCCC3C(=O)NCCCN3CC(C)CC(C)C3)sc2n1 (centres undefined) | -7.38%
CCS(=O)(=O)n1nc(-c2ccccc2)nc1SCc1ccccc1 | 6.08%
O=C(NCc1cccnc1)c1cn(-c2ccccc2)nc1-c1cccs1 | 5.99%
CC(Sc1sc(=S)sc1SC(C)C(=O)O)C(=O)O (centres undefined) | 0.39%
Cc1cc(C)c(C#N)c(SCS(=O)c2ccc(C(C)(C)C)cc2)n1 (centres undefined) | 4.64%
O=C1CC(Cc2ccccc2)C(=O)N1c1ccc(Cl)cn1 (centres undefined) | -17.9%
COc1cc(OC)c(C(=O)Nc2ccc(N(C)C)cc2)cc1OC | 6.85%
CCCCC(=O)N(c1ccc(OC)cc1)C1C=CS(=O)(=O)C1 (centres undefined) | 4.62%
c1csc(CN2CCN(Cc3cccs3)C2c2cccs2)c1 | -13.3%
CCCCOC(=O)Nc1nccs1 | 0.87%
Cc1noc(C)c1S(=O)(=O)N(CC(=O)NCc1ccc(Cl)cc1)c1ccc2c(c1)OCO2 | -1.99%
CC(C)C(=O)Nc1c(C(=O)c2ccc(F)cc2)oc2ccccc12 | -2.16%

Structure (SMILES) | inhibition
CCOCC(=O)NCc1ccc2c(c1)cc(C)n2C | 5.58%
CCC(=O)N1CCN=C1SCc1ccc(F)cc1 | 11.4%
COCc1cc(C)nc(SCC(=O)Nc2cccc(C)c2)c1C#N | 21.5% (active)
Cc1nnc(SCc2cc(=O)[nH]c(N3CCN(Cc4ccccc4)CC3)n2)s1 | 2.33%
CCN1CCCC1CNC(=O)Cn1cnc2ccc(S(=O)(=O)N3CCC(C)CC3)cc2c1=O (centres undefined) | 9.9%
Cc1ccc(Nc2cc(=O)n(C3CCCCC3)c(=O)[nH]2)cc1C | 5.68%
COCc1cc(C)nc(Nc2cc(C)ccc2C)c1C#N | 1.73%
Cc1csc(NC(=O)CN2CCCCCC2)n1 | 7.17%
Cc1ccc(C(c2sc3nc(C)nn3c2O)N2CCN(c3ccc(F)cc3)CC2)cc1 (centres undefined) | 3.33%
CCC(C)Sc1nc2c(c(=O)[nH]c(=O)n2C)n1CC(O)COc1cccc2ccccc12 (centres undefined) | -0.685%
CC12CCC(C(=O)N3CCN(c4ncccn4)CC3)(c3nc4ccccc4nc31)C2(C)C (centres undefined) | 11.8%
Cc1cc2ccccc2n2c(SCC(=O)N3CCN(C(=O)c4ccco4)CC3)nnc12 | -6.12%
O=C1CN(C(=O)COC(=O)C2CC(=O)N(Cc3ccco3)C2)c2ccccc2N1 (centres undefined) | -15.4%
CCO/C([O-])=N/c1c[n+](N2CCOCC2)no1 | 3.21%
COC(=O)C1=CN(C)C=C(C(=O)OC)C1c1ccc(Cl)cc1Cl | -3.3%
CC1(C)CC(=O)c2sc(N)nc2C1 | 4.78%
Cc1ccn2cc(-c3nonc3C)cc2c1 | 9.55%
C=CCn1cnc2scc(-c3ccccc3)c2c1=O | 12.3%
CC(C)Cn1c(CN(Cc2ccccc2)Cc2ccccc2)nc2c1c(=O)n(C)c(=O)n2C | 2.03%
CS(=O)(=O)N(CC(=O)N1CCN(c2cccc(Cl)c2)CC1)c1ccccc1 | 1.3%
COc1ccc2c(c1)C(C)=CC(C)(C)N2C(=O)CNCc1ccc2c(c1)OCO2 | 17%
CC(C)C[C@H](NC(=O)NCCc1ccc(Cl)cc1)C(=O)O | 5.46%
CC1(C)C2CCC1(C)C(OC(=O)CCn1ccnc1)C2 (centres undefined) | 3.17%
O=C(COc1ccccc1)N1CCc2ccccc2C1 | 9.32%
Cn1cc(S(=O)(=O)N2CCC(Cc3ccccc3)CC2)c(=O)n(C)c1=O | -15.8%

Structure (SMILES) | inhibition
CCOC(=O)c1sc(NC(=S)n2cc(C)cn2)c(C(=O)OCC)c1C | 7.4%
Cc1nn(-c2cc(Cl)ccc2N)c(=O)c2ccccc12 | 4.62%
COc1ccccc1C(=O)C(O)c1ccccc1OC (centres undefined) | 5.88%
CCN1C(=O)/C(=C\N2CCN(c3ccccc3)CC2)SC1=S | 4.83%
CCCCn1c(=S)[nH]c2ncccc2c1=O | 4.05%
Brc1ccc(OCCn2ccnc2)cc1 | 10.3%
COCCNC(=O)c1ccccc1-c1nc(-c2ccccc2Cl)no1 | 6.16%
CCCS(=O)(=O)N1CCCC(C(=O)NCCN2CCCCC2C)C1 (centres undefined) | 1.05%
CC1CCC(NC(=O)c2ccc(N3CCCC3=O)cc2)CC1 (centres undefined) | -12.2%
c1ccc(-c2noc(-c3cccs3)n2)nc1 | 3.97%
O=c1[nH][nH]c(=O)c2cc(N3CCCC3)ccc12 | 10.2%
CCOC(=O)c1ccc(N2C(=O)CC(Sc3nc(O)c(CC)c(=O)[nH]3)C2=O)cc1 (centres undefined) | -16.1%
CCOC(=O)c1cc2c(n(-c3ccc(C)cc3)c1=O)CCCC2=O | 6.98%
CCCN(c1ccc(C(C)C)cc1)S(=O)(=O)c1c(C)[nH]c(=O)[nH]c1=O | -19%
O=C(O)c1ccc(COCC(F)(F)F)cc1 | 7.12%
CCC1=[N+]([O-])C(C)(/C(C)=N\O)N(O)C1(C)C (centres undefined) | -9.09%
COc1ccc(Cn2cccc(NC(=O)Nc3ccc(C#N)cc3)c2=O)cc1 | 10.3%
CCCn1c(SCC(=O)N2CCc3ccccc32)nnc1-c1ccncc1 | -0.835%
Nn1c(SCC(=O)NC(=O)NC2CCCC2)nnc1-c1ccccc1F | 3.32%
CCOC(=O)c1cc2occc2n1CC(=O)N1CCN(C(=O)c2ccco2)CC1 | 9.63%
Cc1cc(N(C)C)cc(C)[n+]1[O-] | -12%
Cc1ccc(S(=O)(=O)Nc2ccc3ncccc3c2)cc1 | -13.2%
CC/C(=N\O)C(C)(C)/[N+]([O-])=C/c1ccc(Br)cc1 | 8.49%
COC(=O)C(C)N(C#N)c1nc(C)nc(C)n1 (centres undefined) | 9.14%
